From PubChem
TDP1 cell CPT: qHTS for Inhibitors of human tyrosyl-DNA phosphodiesterase 1 (TDP1): qHTS in cells in presence of CPT; chicken DT40 Tdp1-/-;hTDP1 cells + 20 nM CPT, ATP luminescence, 48 h; Potency, µM (doses to about 46.2 µM), for the others: at the top dose activity change, negative = growth inhibition, actives largely listed as inhibitors; 420,000 compounds, 12% hits; AID 686979, 2013; further: on the % scale 0 is the no-effect control and ±100 the full control effect; nearly all actives have a fitted effect of over 55% in size
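Cell growth measured by CellTiter-Glo luminescence after a minimum 48 h, 37 C compound exposure with 20 nM CPT in Tdp1-knockout DT40 cells stably expressing hTDP1, seeded 400/well; qHTS titration format.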
TDP1 block: qHTS Assay for Inhibitors of Tyrosyl-DNA Phosphodiesterase (TDP1) | Tyrosyl-DNA phosphodiesterase 1 (Homo sapiens), Q9NUW8 | recombinant TDP1, AlphaScreen DNA substrate cleavage | AID 485290, 2010 | 350,000 compounds, 0.28% hits | Potency, µM (doses to about 130 µM), without a hit: top-dose activity change, negative = inhibition, actives largely listed as inhibitors; further: on the % scale 0 is the no-effect control and ±100 the full control effect; nearly all actives have a fitted effect of over 40% in size
Target sequence (Q9NUW8 whole entry, looked up): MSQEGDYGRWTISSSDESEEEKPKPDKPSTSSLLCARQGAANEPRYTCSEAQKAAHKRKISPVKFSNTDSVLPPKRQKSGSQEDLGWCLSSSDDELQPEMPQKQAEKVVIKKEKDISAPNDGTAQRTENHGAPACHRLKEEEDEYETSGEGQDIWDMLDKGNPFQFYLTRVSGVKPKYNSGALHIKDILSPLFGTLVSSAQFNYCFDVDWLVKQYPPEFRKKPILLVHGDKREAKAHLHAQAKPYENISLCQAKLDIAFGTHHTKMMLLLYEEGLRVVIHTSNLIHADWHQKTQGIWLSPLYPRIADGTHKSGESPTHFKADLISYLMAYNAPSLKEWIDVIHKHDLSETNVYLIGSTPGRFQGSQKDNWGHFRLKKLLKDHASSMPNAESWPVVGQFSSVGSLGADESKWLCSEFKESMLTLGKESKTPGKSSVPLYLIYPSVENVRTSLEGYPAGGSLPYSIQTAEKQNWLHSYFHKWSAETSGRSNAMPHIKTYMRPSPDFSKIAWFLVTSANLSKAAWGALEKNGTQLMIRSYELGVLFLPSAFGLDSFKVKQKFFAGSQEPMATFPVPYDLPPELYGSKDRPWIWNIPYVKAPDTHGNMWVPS
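Enzyme-compound mixtures sat 15 min at room temperature, followed by a 5 min reaction with 15 nM final substrate and 10 min with AlphaScreen beads. Recombinant human Tdp1 was used at 1 nM final.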
DT40 TDP1 no CPT: qHTS for Inhibitors of human tyrosyl-DNA phosphodiesterase 1 (TDP1): qHTS in cells in absence of CPT | DT40 Tdp1-/- hTDP1 cells, no CPT, ATP luminescence, 48 h | Potency, µM (highest dose often 46.2 µM), for the others: at the highest dose activity change, negative = growth inhibition, usual class: inhibitors | 420,000 compounds, 15% hits | AID 686978, 2013; further: on the % scale 0 is the no-effect control and ±100 the full control effect; nearly all actives have a fitted effect of over 55% in size
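Chicken DT40 Tdp1-/- cells stably complemented with human TDP1 were seeded at 400 cells/well with DMSO in place of 20 nM camptothecin. After compound pinning, cells grew at least 48 hr at 37 °C; viability read by CellTiter-Glo luminescence.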
ClpP mod: qHTS Assay for Activators of ClpP; ATP-dependent Clp protease proteolytic subunit (Bacillus subtilis (strain 168)), P80244; purified B. subtilis ClpP, FRET peptide cleavage, 20 min; Potency, µM (doses to about 57.5 µM), for the others: top-dose activity change, negative = active; 340,000 compounds, 1.9% hits; AID 651965, 2013; active means well fitted falling curve with a large enough effect; inconclusive means small, poorly fitted or top-dose-only effect; inactive means no such curve, though single readings can be large or run the other way; further: the source files actives as falling curves though it sought activators and does not explain the sign; nearly all actives have a fitted effect of over 65% in size
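Purified B. subtilis ClpP, 10 microg/mL final in Tris/HCl pH8 with KCl, BSA, glycerol and Tween-20, cleaved an Abz/nitrotyrosine-quenched decapeptide. Fluorescence (ex 320, em 430) was read at 0 and 20 min at room temperature. Delta was normalized to 5.8 microM ADEP and DMSO/no-enzyme controls.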
The depositor's hits bear a star; ? = inconclusive; / = no result given; ! = not active in a repeat; [ ] = dose if it differs, or a comment. The list is not random: actives were taken first. Their share in the collection is about 17%. Unless noted, the call rests on the fitted dose curve; in most records, active means well fitted curve in the direction sought with a large enough effect; inconclusive means small, poorly fitted or top-dose-only effect, or another doubt; inactive means no such curve, though single readings can be large; an effect the other way counts as inactive or inconclusive. Potency means the concentration at half of the fitted maximal effect.

SMILES | TDP1 cell CPT | TDP1 block | DT40 TDP1 no CPT | ClpP mod
CCc1nnc(NC(=O)c2sc3nc4c(cc3c2N)CCCCCC4)s1 | -4% | 50µM* | ? | 0%
COc1cc2ccccc2cc1C(=O)NC(=S)Nc1cccc(C(=O)O)c1 | -5% | / | -30% | /
CCn1c(O)c(N=NC(=O)c2ccc(CSc3nncn3C)cc2)c2ccccc21 | ? | 7% | 15µM* | -1%
CNCCN(C)c1nc(-c2cccs2)nc2ccccc12 | ? | -3% | 22µM* | -7%
Cc1nnc2sc(SCC(=O)Nc3ccc(Br)cc3)nn2c1=O | -13% | 2% | -26% | 25µM*
C/C(=N\Nc1ccccc1)c1c(O)cc(C)oc1=O | 0% | 9% | 10% | /
CC(=O)Nc1ccc(-c2ccnc3c2CC(C)(C(=O)Nc2ccc(Cl)cc2)O3)cc1 (centres undefined) | ? | / | -24% | 5%
O=C(CC1C(=O)NCCN1Cc1cccc(Oc2ccccc2)c1)NCCCn1cccn1 (centres undefined) | 5% | / | -9% | /
O=S(=O)(O)c1ccc2c(c1)-c1nc-2nc2[nH]c(nc3nc(nc4[nH]c(n1)c1ccc(S(=O)(=O)O)cc41)-c1ccc(S(=O)(=O)O)cc1-3)c1ccc(S(=O)(=O)O)cc21 | / | 0.1µM* | / | /
CN(C)c1nc(-c2cccc(NS(C)(=O)=O)c2)nc2ccccc12 | -7% | / | -23% | /
COCCOC(=O)c1c(C)n(C)c2ccc(OC(=O)c3c(OC)cccc3OC)cc12 | ? | / | 16µM* | 1%
COc1cccc(Cn2cnc3c(NS(=O)(=O)c4cccc(Cl)c4Cl)c(C)c(C)cc32)c1 | 21µM* | 3% | 23µM* | 0%
Cc1ccc(S(=O)(=O)N(C)c2ccc(C(=O)NCC(c3ccccc3)N3CCCC3)cc2)cc1 (centres undefined) | ? | / | 21µM* | 1%
CCOc1ccc(N2CC(c3nc4ccccc4n3Cc3cccc(Cl)c3)CC2=O)cc1 (centres undefined) | ? | -1% | 16µM* | -3%
O=C1/C(=C/c2cccc(O)c2)SC(=S)N1CC1CCCO1 (centres undefined) | ? | 7% | ? | /
COc1cc(/C=C2\SC(=S)N(NC(=O)c3cccc(O)c3)C2=O)ccc1O | 16µM* | / | 23µM* | /
C=Cc1ccc(CSc2nc(-c3ccc(Cl)cc3)nc3c2Cc2c(CO)cnc(C)c2O3)cc1 | 8.2µM* | -3% | 23µM* | 0%
Cc1cn2c(=O)c(S(=O)(=O)NCCc3ccccc3)c(C)nc2s1 | -23% | -3% | -7% | 28µM*
CCn1c(=O)n(CC)c2cc(N3CCCC3)c(NC(=O)c3ccccc3OC)cc21 | 6.5µM* | 7% | 5.8µM* | -1%
COc1ccc(N2CCN(C(=O)C3Cc4ccccc4N3C(C)=O)CC2)cc1 (centres undefined) | ? | 1% | -28% | -8%
O=C(NC(NC1CCS(=O)(=O)C1)C(Cl)(Cl)Cl)c1ccc(Br)cc1 (centres undefined) | 8.2µM* | -2% | 7.3µM* | 0%
COc1cccc(-c2nccc(NCc3cnc(C)cn3)n2)c1 | 8% | / | -18% | /
O=C1CN(C(=O)c2ccccc2C(F)(F)F)C(c2ccccc2)c2cc(F)ccc2N1 (centres undefined) | ? | 3% | ? | 1%
CN(c1ccc(OCC(=O)Nc2nc3ccccc3s2)cc1)S(=O)(=O)c1ccccc1 | -28% | 3% | 5% | -3%
COc1cccc(CN(C)C(=O)c2ccc(S(=O)(=O)Nc3cccc(C)c3C)cc2)c1OC | 18µM* | / | 18µM* | 3%
SMILES | TDP1 cell CPT | TDP1 block | DT40 TDP1 no CPT | ClpP mod
CC(C)OC(C)C | / | 7% | / | /
Cc1ccc2nc(NC(=O)CN(C)S(=O)(=O)c3cccc4nsnc34)sc2c1 | 3.3µM* | -3% | 2.9µM* | 3%
CC(N)CCCP(=O)(O)O (centres undefined) | -21% | -6% | -11% | /
CCc1c(C)sc2c1CCN(Cc1cccc(OC)c1)C2c1ccccc1 (centres undefined) | 7.3µM* | 1% | 5.2µM* | 1%
CCS(=O)(=O)c1ncc(Cl)c(C(=O)Nc2c(C(=O)c3ccc(C)cc3)oc3ccccc23)n1 | 1.6µM* | -1% | 1.6µM* | 2%
O=P1(O)Oc2c(-c3ccccc3)cc3ccccc3c2-c2c(c(-c3ccccc3)cc3ccccc23)O1 | / | 9% | / | /
COC(=O)[C@]1(Cc2ccccc2)N[C@H](c2ccc(-c3ccc(Cl)c(Cl)c3)cc2)[C@@H]2C(=O)N(C)C(=O)[C@@H]21 | 18µM* | -1% | 18µM* | -19%
CCN(CC(=O)Nc1c(F)cccc1F)C(=O)Cn1c(=O)cnc2ccccc21 | -3% | 1% | 10% | -1%
CCCCn1nnnc1C(c1cc2ccccc2o1)N1CCN(c2ccccc2F)CC1 (centres undefined) | ? | / | ? | -4%
C#C[C@]1(O)CC[C@H]2[C@@H]3CCc4cc(O)ccc4[C@H]3CC[C@@]21C | ? | -6% | 15µM* | 1%
CN(CCCNC(=O)CSc1cc(=O)n(C)c2cc(Cl)ccc12)Cc1ccccc1 | ? | 1% | -19% | /
COCCCNc1nc2ccccc2nc1NS(=O)(=O)c1ccc(Cl)cc1 | ? | / | ? | -20%
COc1ccc(CCN=C(N)C(C)c2ccccc2)cc1OC (centres undefined) | -17% | 3% | ? | -2%
O[C@@H]([C@H](O)[C@H](O)CBr)[C@H](O)CBr | 18µM*! | -2% | 12µM*! | -1%
COCCNC(=O)c1cccc(OC2CCN(Cc3ccc(F)c(OC)c3)CC2)c1 | 6% | / | -16% | /
CCOC(=O)c1[nH]ncc1CN1CCCC(C(=O)c2ccc(OC)c(OC)c2)C1 (centres undefined) | 1% | 4% | -20% | /
CCCCN(C)CC(O)Cn1cc(/C=C/C(=O)c2ccc(C)cc2)c2ccccc21 (centres undefined) | 7.3µM* | 5% | 9.2µM* | 1%
CCc1noc(C)c1C(=O)NCCN1C(=O)S/C(=C\c2ccccc2F)C1=O | 18µM* | / | 18µM* | 0%
Cc1ccccc1-c1nc(CN2CCCC(C(=O)NCCCN3CCOCC3)C2)c(C)o1 (centres undefined) | 3% | 1% | ? | -2%
CC(C)(C)NC(=O)C12CC3CC(CC(Cl)(C3)C1)C2 | -13% | -3% | -33% | -2%
